Holding throughout (format): functional
Experiment [1] deals with Plasmodium falciparum. Briefly: GSK_TCMDC: Inhibition of Plasmodium falciparum 3D7 in whole red blood cells, using parasite LDH activity as an index of growth. Test compounds present at 2uM.
In experiment [2] the test system is Plasmodium falciparum. Briefly: GSK_TCMDC: Inhibition of Plasmodium falciparum Dd2 in whole red blood cells, using parasite LDH activity as an index of growth. Test compounds present at 2uM.
Another experiment relates to HepG2. Briefly: GSK_TCMDC: Percent inhibition of human HepG2 cell line. Test compounds present at 10uM.

On to `O=C(NCCCCN1CCN(CC=Cc2ccccc2)CC1)c1ccc(NC(=O)c2cc(Cl)cc(Cl)c2)cc1`, for which the Inhibition (commonly the drop in the measured response relative to a control, in per cent) with Plasmodium falciparum [1] worked out at 100%; in the experiment with Plasmodium falciparum [2], 63%; in the experiment with HepG2, 26%.

For the compound `CC(C)(C)c1cc(Cn2ccnc2)cc(C(C)(C)C)c1O`, the Inhibition is on record as 85% with Plasmodium falciparum [1], 3% with Plasmodium falciparum [2] and 4% in the experiment on HepG2.

With `Nc1c2ccccc2nc2ccc(-c3ccccc3)cc12`, the Inhibition in the experiment on Plasmodium falciparum [1] came out at 100%; in the experiment with Plasmodium falciparum [2], 99%; in the experiment with HepG2, 100%.

Turning to `COc1ccc(-n2nc(C)c3c2NC(=O)CC3c2ccccc2OCc2ccccc2F)cc1` (stereo not drawn), the figures for the Inhibition with Plasmodium falciparum [1], with Plasmodium falciparum [2] and in the experiment on HepG2 were 93%, 70% and 38%, respectively.

Turning to `CCCCCCN1CCCN(Cc2ccc(C(=O)Nc3ccc(F)c(F)c3)cc2)CC1.O=C(O)C(F)(F)F`, the Inhibition is on record as 84% in the experiment with Plasmodium falciparum [1], 48% in the experiment with Plasmodium falciparum [2] and 50% in the experiment with HepG2.

Turning to `CC(=O)c1ccc(-c2ccc(C(=O)NCCCCN3CCC(c4ccc5c(c4O)CCCC5)CC3)cc2)cc1`, the Inhibition in the experiment on Plasmodium falciparum [1] is on record as 100%; in the experiment with Plasmodium falciparum [2], 83%; in the experiment on HepG2, 87%.

On to `O=C(O)C(F)(F)F.Oc1ccc(CCNc2nc(NCCCOc3ccccc3-c3cccc(C(F)(F)F)c3)nc(N3CCNCC3)n2)cc1`, for which the Inhibition with Plasmodium falciparum [1] was found to be 93%; in the experiment with Plasmodium falciparum [2] it was 5%; with HepG2, 24%.

With `O=C(O)C(F)(F)F.c1ccc(CCNCc2ccc(-c3cccc(CNc4ccc5ncccc5c4)c3)cc2)cc1`, the values for the Inhibition in the experiment on Plasmodium falciparum [1], with Plasmodium falciparum [2] and in the experiment on HepG2 were 91%, 17% and 30%, respectively.

With `Cc1ccc(NC(=O)c2ccc(CN3CCCN(Cc4cccc(Cl)c4)CC3)cc2)cc1C.O=C(O)C(F)(F)F`, the Inhibition in the experiment with Plasmodium falciparum [1] is recorded as 84%; with Plasmodium falciparum [2], 18%; with HepG2 it was 41%.

As for `CNc1ccc(CNCc2cccc(-c3ccc(-c4nc5ccccc5[nH]4)s3)c2)cc1.O=C(O)C(F)(F)F`, the Inhibition in the experiment with Plasmodium falciparum [1] came to 100%; with Plasmodium falciparum [2] it was 77%; in the experiment with HepG2, 15%.

Take `COc1ccc(CNCc2ccc(F)cc2)cc1-c1ccc(S(=O)(=O)NCCN2CCCC2)cc1.O=C(O)C(F)(F)F`: the figures for the Inhibition in the experiment with Plasmodium falciparum [1], with Plasmodium falciparum [2] and in the experiment with HepG2 were 91%, 25% and 38%, respectively.

For the compound `Br.CC1(C)NC(N)=NC(=N)N1OCCCOc1cc(Cl)ccc1Cl`, the Inhibition in the experiment with Plasmodium falciparum [1] stood at 96%; in the experiment on Plasmodium falciparum [2] it was 96%; in the experiment on HepG2, 64%.

`Cc1cc(N[C@@H](Cc2ccccc2)C(=O)Nc2ccccc2)nc(Nc2ccccc2)n1.O=C(O)C(F)(F)F`: the values for the Inhibition in the experiment on Plasmodium falciparum [1], in the experiment with Plasmodium falciparum [2] and with HepG2 were 100%, 69% and 8%, respectively.

As for `O=C(O)C(F)(F)F.Oc1ccc(CN2Cc3ccccc3OC3(CCN(Cc4c[nH]c5cnccc45)CC3)C2)cc1`, the Inhibition with Plasmodium falciparum [1] is reported as 100%; with Plasmodium falciparum [2] it was 3%; with HepG2, 17%.

`CN(C)Cc1c(O)ccc2[nH]c(-c3ccc(F)cc3F)nc12`: the figures for the Inhibition in the experiment on Plasmodium falciparum [1], in the experiment on Plasmodium falciparum [2] and in the experiment on HepG2 were 99%, 17% and 4%, respectively.

Take `Br.CN1C(=O)C(=O)N(CCCCCONC(=N)N)C1=S`: the Inhibition in the experiment on Plasmodium falciparum [1] stood at 100%; in the experiment with Plasmodium falciparum [2], 1%; with HepG2, 21%.

With `Cl.N=C(NCCCCC1CCCCC1)c1cccc(C(=N)NCCCCC2CCCCC2)n1`, the Inhibition in the experiment on Plasmodium falciparum [1] came out at 100%; in the experiment on Plasmodium falciparum [2], 19%; in the experiment on HepG2, 99%.

Consider `CC(=O)Oc1cc(C)ccc1C1CCN(CCCCNC(=O)c2ccc(NC(=O)c3ccc(Cl)cc3)cc2)CC1`, for which the Inhibition in the experiment on Plasmodium falciparum [1] came to 100%; in the experiment with Plasmodium falciparum [2], 57%; with HepG2 it was 12%.

Regarding `COc1ccc2nccc([C@@H](O)CN3CCC(NCc4cc5cc(Cl)ccc5[nH]4)CC3)c2c1.O=C(O)C(=O)O`, the Inhibition in the experiment on Plasmodium falciparum [1] is listed as 99%; with Plasmodium falciparum [2], 64%; in the experiment on HepG2, 27%.

Regarding `Cc1ccc(CN2CCC(Oc3cccc(NC(=O)c4ccc(C(F)(F)F)cc4)c3)CC2)cc1.O=C(O)C(F)(F)F`, the Inhibition in the experiment on Plasmodium falciparum [1] is 92%; in the experiment with Plasmodium falciparum [2] it was 15%; with HepG2, 37%.

Turning to `Nc1nc(N)c2c(ccc3c2ccn3CCCF)n1`, the results for the Inhibition with Plasmodium falciparum [1], in the experiment with Plasmodium falciparum [2] and in the experiment on HepG2 were 94%, 0% and 61%, respectively.

`CC(=O)c1cc(N2CCOCC2)ccc1N`: the Inhibition with Plasmodium falciparum [1] came out at 91%; in the experiment on Plasmodium falciparum [2], 43%; in the experiment on HepG2, 7%.

`O=C(NC1CCN(CCN2CCC(c3ccccc3C(F)(F)F)CC2)CC1)c1ccc(-c2ccc(Cl)cc2)cc1`: the Inhibition came to 100% with Plasmodium falciparum [1], 68% with Plasmodium falciparum [2] and 39% with HepG2.

Turning to `COCCNCc1ccc(-c2cccc(CNc3ccc(OC)cc3)c2)cc1.O=C(O)C(F)(F)F`, the values for the Inhibition with Plasmodium falciparum [1], in the experiment with Plasmodium falciparum [2] and in the experiment with HepG2 were 94%, 2% and 16%, respectively.

For `Cc1ccc(NC(=O)c2ccc(C(=O)NC3CCN(CC4CCCCC4)CC3)cc2)cc1.O=C(O)C(F)(F)F`, the Inhibition in the experiment on Plasmodium falciparum [1] is recorded as 93%; in the experiment with Plasmodium falciparum [2], 0%; in the experiment on HepG2, 36%.

Consider `c1ccc(Oc2ccc(Nc3ccnc4ccc(-c5ccco5)cc34)cc2)cc1`, for which the results for the Inhibition in the experiment on Plasmodium falciparum [1], in the experiment with Plasmodium falciparum [2] and with HepG2 were 87%, 32% and 0%, respectively.

As to `O=C(NCCCCN1CCC(c2c[nH]c3ccccc23)CC1)c1ccc(-c2ccc(C(F)(F)F)cc2)cc1`, the Inhibition in the experiment with Plasmodium falciparum [1] came to 98%; in the experiment with Plasmodium falciparum [2], 22%; in the experiment on HepG2 it was 34%.

Regarding `Nc1ncc(-c2cn[nH]c2)cc1-c1nc2cc(Cl)cnc2[nH]1`, the Inhibition stood at 100% in the experiment with Plasmodium falciparum [1], 70% in the experiment with Plasmodium falciparum [2] and 40% in the experiment with HepG2.

In the case of `CC1(C)S(=O)(=O)CC(O)CS1(=O)=O`, the figures for the Inhibition in the experiment on Plasmodium falciparum [1], with Plasmodium falciparum [2] and in the experiment with HepG2 were 98%, 9% and 8%, respectively.

With `O=C(c1ccc(-c2cccc(-c3nc4cc(F)ccc4[nH]3)c2)cc1)N1CCCCC1CN1CCC(O)C1` (stereo not drawn), the Inhibition with Plasmodium falciparum [1] was 91%; in the experiment on Plasmodium falciparum [2], 0%; with HepG2 it was 11%.

For the compound `C=C[C@]1(C)C[C@@H](OC(=O)c2n[nH]c3ccccc3c2=O)[C@]2(C)[C@H](C)CC[C@]3(CCC(=O)[C@H]32)[C@@H](C)[C@@H]1O`, the Inhibition with Plasmodium falciparum [1] worked out at 96%; with Plasmodium falciparum [2], 84%; in the experiment on HepG2, 0%.

These data come from ChEMBL document CHEMBL1157539, “Thousands of chemical starting points for antimalarial lead identification” (Nature, 2010).
